Inconclusive results are not listed. Activity calls are given as the source filed them. Unless noted, the call rests on the fitted dose curve; in most records, active means well fitted curve in the direction sought with a large enough effect in the repeat runs; inconclusive means weak or mixed curves; inactive means no such curve, though single readings can be large; an effect the other way counts as inactive or inconclusive.
Columns and labels:
[1] = qHTS assay to identify small molecule agonists of the constitutive androstane receptor (CAR) signaling pathway - cell viability counter screen (AID 1224836); further: nearly all actives have a fitted effect of over 45% in size; further: potency means the concentration at half of the fitted maximal effect
Summary of the method: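 Multiplexed viability check: HepG2-CYP2B6-hCAR cells, 15-point compound dosing, 0.75 uM PK11195 final, 23 h at 37 C, CellTiter-Fluor fluorescence.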

[2] = qHTS assay to identify small molecule antagonists of the constitutive androstane receptor (CAR) signaling pathway - cell viability counter screen (AID 1224837); further: nearly all actives have a fitted effect of over 45% in size; further: potency means the concentration at half of the fitted maximal effect
Summary of the method: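 In quantitative HTS format, compounds at 15 concentrations were applied to HepG2 cells double-transfected with hCAR and CYP2B6-2.2kb under 50 nM CITCO stimulation; live-cell protease activity was read after 23 hr via CellTiter-Fluor.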

[3] = qHTS assay to identify small molecule antagonists of the estrogen related receptor signaling pathway with the pleiotropic PPARgamma coactivator (PGC) from Tox21 10K library - cell viability counter screen (AID 1224840; active means well fitted cell-killing curve with a large enough effect in the repeat runs, not every such curve was filed as active; further: nearly all actives have a fitted effect of over 40% in size; further: potency means the concentration at half of the fitted maximal effect)
Summary of the method: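 Viability counter screen, PGC/ERR cells: 17.5 h compound exposure at 37 C, CellTiter-Fluor fluorescence endpoint.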

[4] = qHTS assay to identify small molecule agonists of H2AX (AID 1224845; active means well fitted activation curve with a large enough effect in the signal ratio in the repeat runs, not every such curve was filed as active; the % refers to the signal ratio; further: potency means the concentration at half of the fitted maximal effect)
Summary of the method: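 Wild-type CHO-K1 cells, plated overnight, exposed 3hr at 37C to 15 concentrations (0.76% DMSO final). Lysed, then HTRF anti-pH2AX (S139) cryptate and anti-H2AX-d2 antibodies, 24 hr room temperature; 665/620 nm emission read.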

[5] = qHTS assay to identify small molecule agonists of H2AX - cell viability counter screen (AID 1224847; calls by dose curve; further: nearly all actives have a fitted effect of over 30% in size; further: potency means the concentration at half of the fitted maximal effect)
Summary of the method: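 After overnight plating of 1000 CHO-K1 cells per well, a 15-concentration compound series was applied for 3 hr at 37C. Luminescence from CellTiter-Glo, read following 30 min at room temperature, reflected cell viability.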

[6] = qHTS RealTime-Glo MT Cell Viability Assay in HepG2 cells - 24 hour (AID 1224867); further: nearly all actives have a fitted effect of over 50% in size; further: potency means the concentration at half of the fitted maximal effect
Summary of the method: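 Luminescence read-out: viable HepG2 cells reduce a prosubstrate to a NanoLuc substrate, giving a signal proportional to live cell number. Reads taken at 0, 8, 16, 24, 32 and 40 h of compound exposure at 37 C.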

[7] = qHTS RealTime-Glo MT Cell Viability Assay in HEK293 cells - 32 hour (AID 1224868); further: nearly all actives have a fitted effect of over 50% in size; further: potency means the concentration at half of the fitted maximal effect
Summary of the method: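 Nonlytic real-time viability readout: viable cells convert prosubstrate to NanoLuc substrate, giving luminescence proportional to live cell number. HEK293, 600 cells/well, compound added after 5 h, continuous culture at 37 C.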

[8] = A CellTox Green Cytotoxicity Assay to monitor cytotoxicity in HEK293 cells - 0 hour (AID 1224869); further: nearly all actives have a fitted effect of over 50% in size; further: potency means the concentration at half of the fitted maximal effect; on Cytotoxicity: on the % scale 0 is the no-effect control and ±100 the full control effect
Summary of the method: (§1)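 Homogeneous no-lysis format: HEK293 cell suspension mixed with CellTox Green reagent, seeded, incubated 5 h at 37 C/5% CO2, then dosed by pintool with compound in DMSO.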

[9] = qHTS RealTime-Glo MT Cell Viability Assay in HepG2 cells - 40 hour (AID 1224870); further: nearly all actives have a fitted effect of over 50% in size; further: potency means the concentration at half of the fitted maximal effect
Summary of the method: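 HepG2 cells (600/well) mixed with RealTime-Glo MT reagent, settled 5 h at 37 C/5% CO2 before compound addition. Nonlytic NanoLuc luminescence from viable-cell prosubstrate reduction read repeatedly during 40 h treatment at 37 C.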

[10] = target: Luciferin 4-monooxygenase (Photinus pyralis) (UniProt P08659); test: qHTS assay to identify small molecule inhibitors of firefly luciferase (AID 1224835); further: on the % scale 0 is the no-effect control and ±100 the full control effect; nearly all actives have a fitted effect of over 25% in size
Summary of the method: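 Biochemical qHTS: compounds run as interplate titrations against purified firefly enzyme, with D-luciferin and ATP each at its KM concentration. Light output recorded by CCD imaging.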

[11] = qHTS assay to identify small molecule agonists of the estrogen related receptor signaling pathway with the pleiotropic PPARgamma coactivator (PGC) from Tox21 10K library (AID 1224842); further: on the % scale 0 is the no-effect control and ±100 the full control effect; nearly all actives have a fitted effect of over 15% in size
Summary of the method: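 PGC/ERR reporter cell line, 2,000 cells per well, incubated 6 h at 37 C before 23 nL compound in DMSO was added. After 18 h at 37 C, One-Glo luminescence read following 30 min at room temperature.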

[12] = target: Thyrotropin receptor (Homo sapiens) (UniProt P16473); test: qHTS assay to identify small molecule agonists of the thyroid stimulating hormone receptor (TSHR) signaling pathway (AID 1224843; calls by dose curve; further: on the % scale 0 is the no-effect control and ±100 the full control effect; nearly all actives have a fitted effect of over 45% in size)
Summary of the method: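 Agonist-mode screen: TSHR HEK293 cells received test chemicals for half an hour at room temperature, then HTRF cAMP detection reagents for one hour prior to fluorescence measurement. Each chemical ran as a 15-concentration series, triplicated.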

[13] = qHTS assay to identify small molecule agonists of the hypoxia (HIF-1) signaling pathway - cell viability counter screen (AID 1224844; calls by dose curve; further: nearly all actives have a fitted effect of over 50% in size; further: potency means the concentration at half of the fitted maximal effect)
Summary of the method: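 Same wells as the HIF-1 reporter screen; ME-180 cells carrying HRE-bla, 17 hr treatment at 37C; CellTiter-Glo luminescence read after 30 min at room temperature.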

[14] = qHTS assay to identify small molecule agonists of the hypoxia (HIF-1) signaling pathway (AID 1224846; active means well fitted activation curve with a large enough effect in the signal ratio in the repeat runs, not every such curve was filed as active; the % refers to the signal ratio; further: on the % scale 0 is the no-effect control and ±100 the full control effect)
Summary of the method: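 In ME-180 cells bearing an HRE-bla construct, 17 h treatment with DMSO-dissolved compounds at 37C was followed by CCF4-AM loading to quantify reporter induction.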

[15] = qHTS assay to identify small molecule antagonists of the estrogen related receptor (ERR) signaling pathway from Tox21 library (AID 1224848); further: nearly all actives have a fitted effect of over 50% in size; further: potency means the concentration at half of the fitted maximal effect
Summary of the method: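 Quantitative high-throughput format: ERR reporter cells (2,000/well) pre-incubated 6 h, treated 18 h at 37 C with compounds in DMSO alongside positive and negative controls, then read by ONE-Glo luminescence.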

[16] = qHTS assay to identify small molecule agonists of the estrogen related receptor (ERR) signaling pathway from Tox21 library (AID 1224849; calls by dose curve; further: on the % scale 0 is the no-effect control and ±100 the full control effect; nearly all actives have a fitted effect of over 15% in size); details: ERR reporter cell line, ONE-Glo luciferase, 18 h; at 92.4 µM (top of the series) unless noted
Summary of the method: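 Reporter cells (ERR, NTP source) treated with Tox21 10K compounds 18 h, 37 C. Readout: ONE-Glo luminescence, 30 min RT.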

[17] = qHTS assay to identify small molecule antagonists of the estrogen related receptor signaling pathway with the pleiotropic PPARgamma coactivator (PGC) from Tox21 10K library (AID 1224841; call rule not given here)
Summary of the method: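 In the PGC/ERR line, DMSO solutions of test chemicals are pin-delivered to 2,000 cells/well six hours after dispensing. Following eighteen hours' incubation, One-Glo reagent is added and luminescence recorded.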

[18] = A CellTox Green Cytotoxicity Assay to monitor cytotoxicity in HEK293 cells - 40 hour (AID 1224871); further: nearly all actives have a fitted effect of over 45% in size; further: potency means the concentration at half of the fitted maximal effect
Summary of the method: as §1

[19] = target: Nuclear receptor subfamily 1 group I member 3 (Homo sapiens) (UniProt Q14994); test: qHTS assay to identify small molecule antagonists of the constitutive androstane receptor (CAR) signaling pathway (AID 1224838); further: nearly all actives have a fitted effect of over 40% in size; further: potency means the concentration at half of the fitted maximal effect
Summary of the method: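 CITCO-stimulated (50 nM final) HepG2 cells stably transfected with hCAR and CYP2B6-2.2kb luciferase were exposed to compounds at 15 concentrations for 24 h at 37 C/5% CO2. A luciferase reagent was added and luminescence recorded after 30 min.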

[20] = target: Nuclear receptor subfamily 1 group I member 3 (Homo sapiens) (UniProt Q14994); test: qHTS assay to identify small molecule agonists of the constitutive androstane receptor (CAR) signaling pathway (AID 1224839);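 further: HepG2 cells stably carrying human CAR and a CYP2B6 luciferase reporter; on the % scale 0 is the no-effect control and ±100 the full control effect; nearly all actives have a fitted effect of over 15% in size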
Summary of the method: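 Using human hepatoma HepG2 cells engineered with hCAR and a CYP2B6-2.2kb reporter, 15-concentration compound series were incubated 24 h alongside PK11195 at 0.75 uM final, with luminescence quantified afterwards.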

Nuclear receptor subfamily 1 group I member 3 (Homo sapiens), sequence (Q14994 whole entry, looked up): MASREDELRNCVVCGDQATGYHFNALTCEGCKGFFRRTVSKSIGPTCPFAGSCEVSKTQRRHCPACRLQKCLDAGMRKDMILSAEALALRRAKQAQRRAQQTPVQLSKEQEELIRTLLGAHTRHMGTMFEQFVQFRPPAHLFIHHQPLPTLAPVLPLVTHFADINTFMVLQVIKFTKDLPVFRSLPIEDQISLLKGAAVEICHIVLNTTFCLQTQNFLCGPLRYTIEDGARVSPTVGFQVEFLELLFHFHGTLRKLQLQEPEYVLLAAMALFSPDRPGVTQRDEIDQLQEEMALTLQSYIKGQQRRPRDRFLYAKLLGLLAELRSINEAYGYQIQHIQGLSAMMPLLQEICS
Thyrotropin receptor (Homo sapiens), sequence (P16473 whole entry, looked up): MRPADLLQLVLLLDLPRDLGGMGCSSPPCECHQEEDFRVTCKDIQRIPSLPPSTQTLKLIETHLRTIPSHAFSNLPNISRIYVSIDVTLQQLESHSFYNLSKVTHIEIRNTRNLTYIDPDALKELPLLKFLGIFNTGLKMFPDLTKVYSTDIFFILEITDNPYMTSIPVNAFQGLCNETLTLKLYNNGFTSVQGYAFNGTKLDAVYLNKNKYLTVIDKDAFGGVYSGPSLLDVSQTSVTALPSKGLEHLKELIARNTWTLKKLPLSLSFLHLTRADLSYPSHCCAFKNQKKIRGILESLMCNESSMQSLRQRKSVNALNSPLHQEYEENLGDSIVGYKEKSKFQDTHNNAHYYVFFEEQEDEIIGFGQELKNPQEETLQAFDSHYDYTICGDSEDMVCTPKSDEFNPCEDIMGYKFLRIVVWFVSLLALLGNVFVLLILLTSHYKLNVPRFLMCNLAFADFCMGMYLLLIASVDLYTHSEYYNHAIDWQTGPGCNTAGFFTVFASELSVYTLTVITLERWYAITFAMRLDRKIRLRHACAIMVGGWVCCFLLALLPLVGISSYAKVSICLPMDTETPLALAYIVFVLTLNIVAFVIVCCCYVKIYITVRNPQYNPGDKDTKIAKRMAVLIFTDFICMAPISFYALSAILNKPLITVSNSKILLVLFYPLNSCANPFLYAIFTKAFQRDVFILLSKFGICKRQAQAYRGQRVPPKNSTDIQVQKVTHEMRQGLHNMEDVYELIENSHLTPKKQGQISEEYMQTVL
Luciferin 4-monooxygenase (Photinus pyralis), sequence (P08659 whole entry, looked up): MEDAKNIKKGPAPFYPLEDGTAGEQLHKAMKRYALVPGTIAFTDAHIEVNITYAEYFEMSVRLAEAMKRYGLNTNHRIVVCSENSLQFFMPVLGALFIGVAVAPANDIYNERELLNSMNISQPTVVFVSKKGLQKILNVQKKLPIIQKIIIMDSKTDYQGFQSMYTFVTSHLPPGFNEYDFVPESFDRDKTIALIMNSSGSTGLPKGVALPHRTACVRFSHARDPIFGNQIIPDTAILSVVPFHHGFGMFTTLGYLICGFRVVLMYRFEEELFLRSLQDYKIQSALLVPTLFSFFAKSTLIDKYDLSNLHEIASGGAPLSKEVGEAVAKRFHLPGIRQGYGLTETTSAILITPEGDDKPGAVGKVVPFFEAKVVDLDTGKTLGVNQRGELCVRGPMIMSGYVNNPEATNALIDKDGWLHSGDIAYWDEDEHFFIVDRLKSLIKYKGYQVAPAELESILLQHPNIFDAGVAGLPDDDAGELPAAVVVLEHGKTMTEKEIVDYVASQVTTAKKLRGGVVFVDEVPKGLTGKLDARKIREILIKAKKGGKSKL

O=S(=O)(NS(=O)(=O)C(F)(F)F)C(F)(F)F
inactive: Potency [3] | Potency [4] | Potency [6] | Potency [8] | Potency [9]
active: Potency [1] 24.3 µM | Potency [2] 30.5 µM | Potency [5] 56.5 µM | Potency [7] 1.94 µM

Nc1nc(N)c(N)c(N)n1
active: Potency [8] 49.2 µM
inactive: Potency [10] | Potency [11] | Potency [12] | Potency [13] | Potency [14] | Potency [5] | Potency [15] | activity change, positive = activation [16] 0.198% | Potency [6] | Potency [7] | Potency [9]

Oc1cc(Cl)c(Cl)c(Cl)c1Cl
active: Potency [17] 21.2 µM | Potency [5] 49.3 µM | Potency [15] 26.7 µM
inactive: Potency [11] | Potency [12] | Potency [13] | Potency [4] | Potency [6] | Potency [9] | Potency [18]

CC(=O)O.CC(=O)O.CC(=O)O.CC(=O)O.CC(=O)O.CC(=O)O.CC(=O)O.O.O.[Cr].[Cr].[Cr]
inactive: Potency [1] | Potency [2] | Potency [3] | Potency [13] | Potency [4] | Potency [14] | Potency [5] | Potency [6] | Potency [8] | Potency [9]

[C-]1=CC=CC1.[Cl][Zr+2][Cl].c1cc[cH-]c1
inactive: Potency [1] | Potency [2] | Potency [3] | Potency [13] | Potency [5] | Potency [8] | Potency [9] | Potency [18]

COP(=S)(OC)Oc1ccc([N+](=O)[O-])c(C)c1
inactive: Potency [1] | Potency [2] | Potency [19] | Potency [11] | Potency [12] | Potency [13] | Potency [4] | Potency [5] | Potency [6] | Potency [7] | Potency [8] | Potency [9] | Potency [18]

O=C1C[C@@H]2OCC=C3CN4CC[C@]56c7ccccc7N1[C@H]5[C@H]2[C@H]3C[C@H]46
inactive: Potency [3] | Potency [11] | Potency [12] | Potency [13] | Potency [4] | Potency [5] | Potency [15] | activity change, positive = activation [16] -3.01% [at 42.5 µM] | Potency [6] | Potency [9] | Potency [18]

CC(=O)[O-].CC(=O)[O-].O.O.[Zn+2]
inactive: Potency [1] | Potency [2] | Potency [3] | Potency [4] | Potency [5] | Potency [6] | Potency [8] | Potency [9]

Nc1ccccc1-c1ccccc1
active: Potency [15] 27.1 µM
inactive: Potency [1] | Potency [2] | Potency [19] | Potency [20] | Potency [3] | Potency [11] | Potency [12] | Potency [4] | Potency [14] | Potency [5] | activity change, positive = activation [16] -40.4% | Potency [6] | Potency [7] | Potency [8] | Potency [9]

C1=CCC=C1
inactive: Potency [1] | Potency [2] | Potency [3] | Potency [13] | Potency [5] | Potency [8] | Potency [9] | Potency [18]

O=[N+]([O-])c1cc(C(F)(F)F)c(Cl)c([N+](=O)[O-])c1Nc1ncc(C(F)(F)F)cc1Cl
active: Potency [1] 15.4 µM | Potency [2] 15.4 µM | Potency [19] 13.7 µM | Potency [3] 8.63 µM | Potency [13] 6.92 µM | Potency [5] 50.5 µM | Potency [6] 21.9 µM | Potency [7] 1.74 µM | Potency [9] 11 µM | Potency [18] 24.5 µM
inactive: Potency [20] | Potency [8]

CC(=O)[O-].CC(=O)[O-].O.O.O.[Pb+2]
inactive: Potency [1] | Potency [2] | Potency [3] | Potency [13] | Potency [4] | Potency [14] | Potency [5] | Potency [6] | Potency [8] | Potency [9] | Potency [18]

CCC[CH2][Sn]([CH2]CCC)([CH2]CCC)[O][Sn]([CH2]CCC)([CH2]CCC)[CH2]CCC
inactive: activity change, positive = activation [16] -60.2% [at 8.39 µM]
active: Potency [1] 0.752 µM | Potency [2] 0.947 µM | Potency [3] 0.533 µM | Potency [13] 0.479 µM | Potency [4] 0.278 µM | Potency [5] 0.278 µM | Potency [15] 0.377 µM | Potency [6] 0.603 µM | Potency [9] 0.537 µM | Potency [18] 0.302 µM
